Experimental findings from PubChem BioAssay (NCI) are described below.

Where “and” joins values, the source holds several entries; their conditions need not be identical. Equal values may be shown once. The panel holds about 83,000 compounds, 20% with a hit somewhere; the sample as a whole holds those more often.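 48-hour exposure, single concentration, 96-well plates; percent growth endpoint where 0 means no net growth. Active: below 10.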 Calls of active or inactive are those of the source.

Common to all, as to assay: NCI-60 one-dose screen, 48 h (100 = growth as untreated, 0 = no growth, -100 = all killed)
Settings in all cases: 10 µM unless noted

The subject of assay [1] is SK-MEL-2 melanoma.
The subject of assay [2] is EKVX NSCLC.
Assay [3] concerns SN12C renal.
The test system of assay [4] is UO-31 renal.
For assay [5], the system named is TK-10 renal.
The test system of assay [6] is CAKI-1 renal.
Assay [7] relates to A498 renal.
For assay [8], the system named is HL-60(TB) leukemia.
The subject of assay [9] is CCRF-CEM leukemia.
For assay [10], the system named is ACHN renal.

Turning to `COc1cc(/C=C\[N+](=O)[O-])ccc1OCc1ccccc1`, the growth in [1] is 89.5% (inactive); in [2], 91.5% (inactive); in assay [3], 56.6% (inactive); in [4], 30.2% (inactive); in [5], 66.3% (inactive); in assay [6], 73.7% (inactive). Further, the growth in [7] was 71.1% (inactive); in assay [8], 3.4% (active); in assay [9], 14.5% (inactive).
For `Cc1cc(Br)c([N+](=O)[O-])cc1[N+](=O)[O-]`, the growth in assay [1] is 111% (inactive); in [2] it was 103% (inactive); in [3], 101% (inactive); in assay [4], 114% (inactive); in assay [5], 110% (inactive); in assay [6] it was 88.5% (inactive). Moreover, the growth in assay [7] is 97.9% (inactive); in [8], 59.4% (inactive); in [9], 60.5% (inactive).
As to `Cc1ccc(NC2=N[C@]34CC(=O)CC[C@]3(C)[C@H]3CC[C@]5(C)C(=O)CC[C@H]5[C@@H]3C[C@@H]4S2)c(C)c1`, the growth was 72.6% (inactive) in assay [1]; 51.9% (inactive) in [2]; 26.2% (inactive) in assay [3]; 34.3% (inactive) in [4]; 63.3% (inactive) in assay [5]; 32.3% (inactive) in [10]. The growth in assay [6] is 49.8% (inactive); in assay [7], 66.7% (inactive); in [8], 9.29% (active); in assay [9], 7.99% (active).
On to `C[C@]12CC[C@H](O)C[C@@H]1CC[C@@H]1[C@@H]2CC[C@]2(C)OC(=O)CC[C@@H]12`, for which the growth in [1] is 108% (inactive); in [2] it was 89% (inactive); in assay [3], 96.8% (inactive); in assay [4], 83.1% (inactive); in assay [5], 97.5% (inactive); in assay [10], 107% (inactive). Also, the growth in assay [6] is 92.8% (inactive); in [7], 109% (inactive); in [8], 94.4% (inactive); in assay [9] it was 114% (inactive).
With `O=Cc1cn(Cc2ccccc2)c2ccccc12`, the growth in assay [1] was 27.1% (inactive); in assay [2], 120% (inactive); in [3] it was 98.1% (inactive); in [4] it was 55.6% (inactive); in assay [5], 25.1% (inactive); in assay [6] it was 21.9% (inactive). In addition, the growth in [7] is -92.7% (active); in assay [8], 105% (inactive); in assay [9] it was 104% (inactive).
As to `C(=NC1CCCCC1)=NC1CCCCC1`, the growth is 92.8% (inactive) and 94.4% (inactive) in assay [1]; 41.3% (inactive) in assay [2]; 100% (inactive) and 82.2% (inactive) in [3]; 98% (inactive) and 76.9% (inactive) in assay [4]; 101% (inactive) and 104% (inactive) in assay [5]; 91.3% (inactive) and 88.7% (inactive) in [6]. Also, the growth in assay [7] is 104% (inactive) and 51.2% (inactive); in [8], 118% (inactive) and 46.3% (inactive); in assay [9] it was 77.3% (inactive).
For the compound `COc1ccc(C(C#N)C(C)=O)cc1` (stereo unspecified), the growth is 103% (inactive) in [1]; 108% (inactive) in [2]; 90.4% (inactive) in assay [4]; 96.8% (inactive) in assay [5]; 99.8% (inactive) in [10]; 95.3% (inactive) in assay [6]. The growth is 96.8% (inactive) in assay [7], 110% (inactive) in assay [8] and 98.6% (inactive) in assay [9].
For `C/C=C(/C)C(=O)O[C@H]1CC[C@@]2(C)[C@@H]3CC[C@H]4[C@]5(O)C[C@H](O)[C@@]6(O)[C@@H](CN7C[C@@H](C)CC[C@H]7[C@@]6(C)O)[C@]5(O)C[C@@]42O[C@@]13O`, the growth in assay [1] is 0.648% (active); in assay [2], 107% (inactive); in assay [3], 115% (inactive); in assay [4], 81% (inactive); in assay [10] it was 113% (inactive); in assay [6], 103% (inactive). Besides, the growth in assay [7] was 127% (inactive); in assay [8] it was 128% (inactive); in assay [9], 106% (inactive).
As to `Cc1ccccc1-n1c(/C=C\c2ccccn2)nc2ccccc2c1=O`, the growth was 79.4% (inactive) in assay [1]; 82.8% (inactive) in assay [2]; 77.7% (inactive) in assay [3]; 54.7% (inactive) in assay [4]; 31.2% (inactive) in [6]; 62.1% (inactive) in assay [7]. Besides, the growth was 19.9% (inactive) in [8] and 29.9% (inactive) in assay [9].
For `O=C(O)C1C(C(=O)O)C2(Cl)C(Cl)=C(Cl)C1(Cl)C2(Cl)Cl` (stereo unspecified), the growth in assay [1] was 108% (inactive) and 113% (inactive); in [2], 90.4% (inactive) and 118% (inactive); in assay [3] it was 103% (inactive) and 101% (inactive); in [4] it was 73.1% (inactive) and 92.2% (inactive); in [10], 99.9% (inactive); in assay [6], 116% (inactive). Moreover, the growth was 102% (inactive) and 101% (inactive) in [7]; 95.1% (inactive) in assay [8]; 1.8% (active) and 114% (inactive) in assay [9].
For `NC(N)=NC(N)=Nc1ccc(Cl)cc1`, the growth in [1] is 111% (inactive); in assay [2] it was 93% (inactive); in assay [3] it was 103% (inactive); in assay [4], 95.2% (inactive); in assay [8] it was 48.4% (inactive); in assay [9], 89.7% (inactive).
Turning to `Oc1ccccc1C=NCCN=Cc1ccccc1O.[Fe]`, the growth in [1] is 92.4% (inactive); in assay [2], 110% (inactive); in assay [3] it was 52% (inactive); in assay [4], 72.3% (inactive); in assay [10] it was 92.3% (inactive); in assay [6], 98.1% (inactive). Further, the growth in [7] was 65.5% (inactive); in assay [8], 44.5% (inactive); in [9], -32.9% (active).
